Screening data (PubChem)
DRD3 antagonist: D3 dopamine receptor (human) antagonism. P35462. D3R cells, DiscoveRx beta-arrestin luminescence, antagonist mode; active compounds read low. max response, negative = inhibition, %. 2.5% of 360,000 active. AID 652054; in the data active means max response below about -50%; inconclusive means no clear call, values can overlap the other calls; further: on the % scale 0 is the no-effect control and ±100 the full control effect
Target sequence (P35462 whole entry, looked up): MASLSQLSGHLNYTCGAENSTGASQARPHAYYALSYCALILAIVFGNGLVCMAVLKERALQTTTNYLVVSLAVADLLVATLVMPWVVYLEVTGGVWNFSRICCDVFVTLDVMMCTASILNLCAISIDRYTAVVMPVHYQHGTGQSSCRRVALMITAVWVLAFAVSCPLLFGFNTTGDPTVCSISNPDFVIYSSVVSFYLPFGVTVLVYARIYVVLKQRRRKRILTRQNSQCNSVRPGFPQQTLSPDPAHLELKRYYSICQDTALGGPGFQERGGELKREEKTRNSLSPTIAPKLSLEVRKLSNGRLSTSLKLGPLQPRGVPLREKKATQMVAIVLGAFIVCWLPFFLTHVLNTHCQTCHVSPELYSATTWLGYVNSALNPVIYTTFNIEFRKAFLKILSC
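Cells plated overnight at 1500 cells/well, then exposed to library compounds with dopamine controls for 90 minutes at 37 degrees C. DiscoveRx reagent added for 30–60 minutes at room temperature; luminescence read, quantitative HTS format.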
ATXN2 expr inh: reduces ATXN2 reporter expression in HEK-293 cells; Potency, µM (doses to about 57 µM), for inactives: top-dose activity change, negative = inhibition, actives largely listed as inhibitors; 0.72% of 360,000 active; AID 1745845; HEK-293 ATXN2-luciferase reporter, luminescence, 24 h; further: potency means the concentration at half of the fitted maximal effect; on the % scale 0 is the no-effect control and ±100 the full control effect; nearly all actives have a fitted effect of over 55% in size
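qHTS (up to 57 uM final) was run with 24 h compound exposure of reporter cells at 37 °C. Each well was multiplexed: SteadyGlo luminescence measured ATXN2-luciferase expression after a fluorogenic Gly-Phe-AFC viability readout (25 uM final).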
a7 integrin act: integrin-mediated muscular dystrophy alleviation activation. alpha7betagal myoblasts, beta-gal FDG fluorescence, 48 h. Potency, µM (top dose mostly 38.3 µM), without a hit: at the top dose activation, hits mostly activators. 0.064% of 350,000 active;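 further: potency means the concentration at half of the fitted maximal effect; 100% = response of the positive control SU9516; nearly all actives have a fitted effect of over 60% in size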
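Alpha7betagal+/- myoblasts (passage 13) were plated 16-24 hr, then exposed to compounds (1:260 dilution of DMSO stock) for 48 hours at 37C. After MPER lysis, β-galactosidase reporter activity was read as FDG fluorescence (ex 480/em 540) after 30 minutes.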
IL-1B inflam inh: inflammasome signaling inhibition, IL-1 beta readout; 4.7% of 360,000 active; THP-1 LPS/ATP IL-1B secretion, AlphaLISA, 16 h; active compounds read low; AID 743279; activity change, % at 57.5 µM; in the data active means activity change below about -50%; inconclusive means mostly about -30% to -49%; further: on the % scale 0 is the no-effect control and ±100 the full control effect
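Secreted IL-1B measured by AlphaLISA bead assay after 16 h compound exposure of THP-1 cells; compounds (final up to 57.5 uM) added 1 h before LPS (250 ng/mL) and ATP (1.25 mM) stimulation; lower signal means less secretion.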
ATXN viability: viability counter-screen for ATXN expression inhibitors. S2 cells (HEK-293 line with an ATXN2-luciferase reporter) viability, CellTiter-Fluor protease fluorescence, 24 h. Potency, µM (top dose mostly 56.7 µM), most hits filed as cytotoxic. 0.49% of 400,000 active. AID 651635; further: potency means the concentration at half of the fitted maximal effect; nearly all actives have a fitted effect of over 40% in size
D3 ag: agonists of human D3 dopamine receptor. P35462. D3R DiscoveRx beta-arrestin cells, luminescence, 90 min. max activation, %. 0.58% of 410,000 active. AID 652048; in the data active means max activation above about 30%; further: 0% is about no effect
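Cells at 1500/well, incubated overnight, then treated with pinned compounds (dopamine as control) for 90 min at 37 degrees C. DiscoveRx reagent added for 30 - 60 minutes at room temperature; luminescence read.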
Active calls of the source: *; i = inactive; ? = inconclusive; / = not tested or not shown; ! = repeats disagree; [ ] = another dose, or the depositor's remark. Shown are actives, neighbours in structure and some others; about 7% of the full set was active somewhere. Unless noted, the call rests on the fitted dose curve; in most records, active means well fitted curve in the direction sought with a large enough effect; inconclusive means small, poorly fitted or top-dose-only effect, or another doubt; inactive means no such curve, though single readings can be large; an effect the other way counts as inactive or inconclusive.

SMILES	DRD3 antagonist	ATXN2 expr inh	a7 integrin act	IL-1B inflam inh	ATXN viability	D3 ag
CC(C)c1nnc(NC(=O)c2nc(S(=O)(=O)Cc3ccc(F)cc3)ncc2Cl)s1	-61*	-7%	-75%	-105*	?	-22
CCCN(CCC)CCN1C(=O)C2C(C(=O)Nc3cccc(SC)c3)C3C=CC2(O3)C1C(=O)NC1CCCCC1 (centres undefined)	-19	-7%	-52%	-56*	i	-22
CC1(C)CC(=O)C(C(C#Cc2ccccc2)C2=C(O)CC(C)(C)CC2=O)=C(O)C1	-8	?	-21%	-100*	?	-10
O=S(=O)(c1cccc2ccccc12)N1CCN(c2ccc(Cl)c(Cl)c2)CC1	/	-6%	/	/	i	71*
CC(=O)NCC1CCCN(Cc2cn(-c3ccccc3)nc2-c2ccc3c(c2)OCO3)C1 (centres undefined)	-10	-17%	-10%	-2	i	-12
OC[C@@H]1CN(Cc2ccc(-c3ccccc3)cc2)C[C@H](n2cnc3c(NC4CCC4)ncnc32)O1	25	?	/	-18	18µM*	3
Cc1ccc(CCSc2ccc(F)cc2)cn1	4	8%	8%	-16	i	16
CC(C)=C1C2CCC1C(C(=O)Nc1sc(C)c(-c3ccc(C(C)C)cc3)c1C(N)=O)C2C(=O)O (centres undefined)	-10	-8%	13%	-28	i	1
CCCS(=O)(=O)c1nc(S(=O)(=O)c2ccc(C)cc2)c(N2CCN(C)CC2)s1	-61*	10%	0%	-28	i	-17
CC(CCCN1CCCC1)Nc1ccnc2cc(Cl)ccc12 (centres undefined)	-9	0%	-70%	?	i	-10
CC1CCCN(C(=O)c2ccc3c(c2)OCCO3)C1 (centres undefined)	2	40%	-17%	7	i	1
O=C(O)CCn1cc(/C=C/C(=O)c2ccc(Cl)cc2)c(-c2ccc(Br)cc2)n1	-13	?	-52%	-93*	i	-11
CCOC(=S)SCC(=O)Nc1ncc(C)s1	-19	-9%	0%	-98*	i	-8
COc1ccc(OC)c(/C=C/C(=O)N2C(=O)c3cccc(N)c3C2=O)c1	-65*	?	-54%	-121*	i	2
COc1ccc(S(=O)(=O)N2CCN(C(=O)c3ccc([N+](=O)[O-])o3)CC2)cc1	0	-25%	-68%	-82*	?	2
O=C(Nc1ccccc1)c1ccc(CN2CCc3ccccc3C2)cc1	?	-17%	-1%	-4	i	-4
COC(=O)/C(C#N)=C/c1c(N2CCN(c3cccc(Cl)c3)CC2)nc2c(C)cccn2c1=O	1	-12%	3%	50	i	-8
CC(=O)OCC(=O)[C@@]1(O)CC[C@H]2[C@@H]3CCC4=CC(=O)CC[C@]4(C)[C@H]3[C@@H](O)C[C@@]21C	-11	1%	/	?	i	21
COc1ccc2c(=O)cc(C(F)(F)C(F)(F)F)oc2c1	-3	4%	-11%	17	i	0
CC(C)Cn1c(SCc2nc3ccccc3c(=O)[nH]2)nc2ccccc2c1=O	14	-1%	-21%	6	i	46*
CSC[C@H]1CN(c2ccc(Br)cc2)C(=O)[C@@H]1CC(=O)Nc1ccc(Br)cc1	-18	-16%	2%	-13	i	-7
CCN1C(=NCCc2ccccn2)N[C@@H](c2cccc(C(F)(F)F)c2)C(C(=O)OC)=C1C	-53*	-9%	3%	?	i	-37
CN(Cc1c(C(=O)N/N=C/c2cccc(F)c2)nnn1-c1nonc1N)c1ccccc1	24	/	5.6µM*	-17	i	4
COc1cc(N)c(Cl)cc1C(=O)NC1CCN(CCCOc2ccc(F)cc2)CC1OC (centres undefined)	/	?	/	/	?	-22
CC(=O)Nc1ccc(S(=O)(=O)NCC(C)NS(=O)(=O)c2ccc(NC(C)=O)cc2)cc1 (centres undefined)	-8	14%	6%	-2	?	-1
SMILES	DRD3 antagonist	ATXN2 expr inh	a7 integrin act	IL-1B inflam inh	ATXN viability	D3 ag
CCOC(=O)N1CCC(N(C(=O)Nc2ccc(Cl)c(Cl)c2)C(C)CC)CC1 (centres undefined)	-27	0%	-17%	-85*	i	-13
CCCCN(CC)CCCNC(=O)c1c(C)oc2ncnc(N3CCOCC3)c12	/	/	/	/	/	60*
O=C(O)c1ccc(COc2ccc3c(c2)CCC3)cc1	-12	17%	-4%	31	i	4
NS(=O)(=O)c1ccc(CCNC(=O)CN2CCN(S(=O)(=O)c3ccccc3F)CC2)cc1	0	-11%	-17%	14	i	1
CCOc1ccc(-c2csc(NC(=O)CSC3=NC(=O)CN3C(C)=O)n2)c2ccccc12	-13	-19%	?	-19	i	-17
O=C(Cc1n[nH]c(=O)c2ccccc12)N/N=C/c1cc2c(cc1Cl)OCO2	11	-6%	41%	-13	i	-7
COc1ccc(Cl)cc1C(=O)NNC(=S)NC(=O)c1cc(-c2ccc(Cl)cc2)nc2ccccc12	-61*	5%	13%	37	i	-5
COCC1CCN(C(=O)c2cc(COc3ccc4c(c3)CCCC4)on2)C1 (centres undefined)	0	7%	-13%	-62*	i	6
O=[N+]([O-])c1cc(Cl)cc2c1nc(NCCO)c1ccccc12	2	-38%	-4%	-83*	i	5
COc1ccc(NC(=O)c2nc[nH]c2C(=O)NCc2ccccc2)cc1	-3	-10%	18%	-19	i	57*
N/C(=N\OC(=O)/C=C/c1ccccc1Cl)c1ccncc1	6	36%	-34%	-56*	i	5
COc1ccc(C2=CC(c3c(C)nn(-c4ccccc4)c3Cl)n3nnnc3N2)cc1OC (centres undefined)	63	?	-9%	-67*	i	4
CCc1ccc(OCCCC(=O)Nc2nccs2)cc1	11	/	1%	0	i	0
O=C(CSc1ncc(-c2ccc(F)cc2)n1Cc1ccco1)Nc1ccc2c(c1)OCO2	?	6%	-31%	-64*	?	4
NC(=O)c1ccccc1OCC(=O)NS(=O)(=O)c1ccc(Cl)cc1	24	16%	-6%	11	i	18
